The nature of test [1]: qHTS assay to identify small molecule antagonists of the androgen receptor (AR) signaling pathway using the MDA cell line in the presence of 0.5 nM R1881 - cell viability counter screen (AID 1259242). Further: nearly all actives have a fitted effect of over 45% in size. In short, it runs like this:
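qHTS format. MDA-kb2 (MMTV-luc, AR/GR responsive) + cpd + 0.5 nM R1881 final, 16 hr 37C/0% CO2 → CellTiter-Fluor 30 min → fluorescence intensity.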

The target of test [2] is Estrogen receptor (Homo sapiens) (UniProt P03372). As to the kind of experiment: qHTS assay to identify small molecule antagonists of the estrogen receptor alpha (ER-alpha) signaling pathway using the BG1 cell line in the presence of 0.1 nM 17-beta-estradiol (AID 1259244). Further: nearly all actives have a fitted effect of over 50% in size. The gist of the method:
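Reporter is a stably transfected luciferase under four estrogen responsive elements in VM7Luc4E2 cells expressing native full-length ER-alpha; inhibition of 0.1 nM (final) 17beta-estradiol-driven signal over 22 h is read by luminescence.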
(In general: qHTS replaces the single test concentration by a dilution series.)

Test [3] in a line: qHTS assay to identify small molecule HDAC inhibitors (AID 1259364). Further: potency means the concentration at half of the fitted maximal effect.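 Further: wild-type HCT-116 cells with endogenous class I/II HDAC activity; nearly all actives have a fitted effect of over 45% in size.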 In short, it runs like this:
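Quantitative high-throughput format: overnight-seeded HCT-116 cells got compounds for 2 hr at 37C; HDAC-Glo I/II reagent added, 30 min RT, luminescence measured.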

A short description of test [4]: qHTS assay to identify small molecule HDAC inhibitors - cell viability counter screen (AID 1259365). Further: series mostly up to about 92 µM; nearly all actives have a fitted effect of over 50% in size. The gist of the method:
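To flag cytotoxic hits, 1,500 wild-type HCT-116 cells per well, plated the day before, receive test compounds for 2hr at 37 C before CellTiter-Glo reagent and a luminescence read.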

The nature of test [5]: qHTS assay to identify small molecule agonists of the sonic hedgehog signaling (Shh) pathway - cell viability counter screen (AID 1259366). Further: nearly all actives have a fitted effect of over 50% in size. The gist of the method: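 Fluorescence from CellTiter-Fluor reports live cells in this counter screen. NIH/3T3-derived Gli1-Luc reporter cells receive test compounds for 24hr at 37C; reagent goes in at 23hr.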
Test [6] in a line: qHTS assay to identify small molecule antagonists of the sonic hedgehog signaling (Shh) pathway - cell viability counter screen (AID 1259367). Further: nearly all actives have a fitted effect of over 55% in size. In short, it runs like this:
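Conditioned medium drove Shh signaling in 3T3 Gli1-Luc cells exposed to compounds at 37C and 5% CO2. Viability was determined from CellTiter-Fluor fluorescence, with reagent incubated 1 hr after 23 hr of treatment.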

Test [7] can be described thus: qHTS assay to identify small molecule agonists of the sonic hedgehog signaling (Shh) pathway (AID 1259368; calls by dose curve;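 further: NIH/3T3-derived 3T3Gli1-Luc cells carrying a stable Gli1-driven firefly luciferase reporter; series mostly up to about 92 µM; nearly all actives have a fitted effect of over 15% in size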). The gist of the method: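 Quantitative high-throughput format using a Gli1-driven firefly luciferase reporter line derived from NIH/3T3 cells. After a 24 hr compound treatment at 37 C and 5% CO2, luminescence reported Gli1 response element activity.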
Test [8] can be described thus: qHTS assay to identify small molecule antagonists of the sonic hedgehog signaling (Shh) pathway (AID 1259369; calls by dose curve; further: nearly all actives have a fitted effect of over 45% in size). The gist of the method: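 Stable Gli1-Luc reporter NIH/3T3 clone; quantitative HTS in stimulated mode with conditioned medium. Luminescence measured after 24hr compound treatment at 37 C.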
Test [9] deals with Estrogen receptor beta (Homo sapiens) (UniProt Q92731). The experiment in a line: qHTS assay to identify small molecule antagonists of the estrogen receptor beta (ER-beta) signaling pathway (AID 1259378; active means well fitted inhibition curve with a large enough effect in the signal ratio in the repeat runs, not every such curve was filed as active; the % refers to the signal ratio). The gist of the method:
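ER-beta-UAS-bla HEK293T (GripTite) cells in 2% charcoal-stripped FBS medium were preincubated 6 hr at 37C, dosed with compound, then stimulated with 1 nM E2 (final) for 16 hr; beta-lactamase reporter read by B/G FRET fluorescence after 2 hr substrate loading.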

Test [10] in a line: qHTS assay to identify small molecule agonists of the androgen receptor (AR) signaling pathway in the presence of an antagonist - cell viability counter screen (AID 1259379).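 Further: MDA-kb2 human breast cancer cells carrying an MMTV luciferase reporter; series mostly up to about 92 µM; nearly all actives have a fitted effect of over 25% in size.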 In short, it runs like this: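 Nilutamide-containing (3.0uM final) MDA-kb2 cultures, 3,000 cells/well, were treated with compounds across 15 concentrations. After 16 hr at 37C with no CO2, cell viability was determined by CellTiter-Fluor fluorescence in the luciferase assay wells.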

Test [11] is described as follows: qHTS assay to identify small molecule agonists of the estrogen receptor beta (ER-beta) signaling pathway - cell viability counter screen (AID 1259380). Further: nearly all actives have a fitted effect of over 30% in size. In short, it runs like this: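 Steps: plate ER-beta-UAS-bla HEK293T cells, rest 6 hr; add compounds in DMSO; incubate 16 hr at 37C, 5% CO2; add FRET substrate 2 hr; add CellTiter-Glo, wait 30 min at room temperature; read luminescence.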

Test [12] is described as follows: qHTS assay to identify small molecule antagonists of the estrogen receptor beta (ER-beta) signaling pathway - cell viability counter screen (AID 1259382). Further: series mostly up to about 92 µM; nearly all actives have a fitted effect of over 55% in size. The gist of the method: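 Viability is scored by CellTiter-Glo luminescence (30 min, room temperature) in ER-beta-UAS-bla HEK293T wells already read for reporter fluorescence. Compound exposure lasts 16 hr at 37C alongside 1nM 17-beta-estradiol in charcoal-stripped serum medium.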

In test [13] the target is Estrogen receptor (Homo sapiens) (UniProt P03372). As to the kind of experiment: qHTS assay to identify small molecule agonists of the estrogen receptor alpha (ER-alpha) signaling pathway in the presence of an antagonist (AID 1259383; calls by dose curve; further: nearly all actives have a fitted effect of over 15% in size; further: potency means the concentration at half of the fitted maximal effect; on activation: top concentration of the series differs between compounds). In short, it runs like this: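 Readout was ERE-driven luciferase luminescence in VM7Luc4E2 cells, which express full-length ER-alpha endogenously. Compounds were tested at 15 concentrations for 22hr alongside 10.0nM ICI-182,780 (final concentration).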
Sequence of Estrogen receptor (Homo sapiens) (P03372 whole entry, looked up): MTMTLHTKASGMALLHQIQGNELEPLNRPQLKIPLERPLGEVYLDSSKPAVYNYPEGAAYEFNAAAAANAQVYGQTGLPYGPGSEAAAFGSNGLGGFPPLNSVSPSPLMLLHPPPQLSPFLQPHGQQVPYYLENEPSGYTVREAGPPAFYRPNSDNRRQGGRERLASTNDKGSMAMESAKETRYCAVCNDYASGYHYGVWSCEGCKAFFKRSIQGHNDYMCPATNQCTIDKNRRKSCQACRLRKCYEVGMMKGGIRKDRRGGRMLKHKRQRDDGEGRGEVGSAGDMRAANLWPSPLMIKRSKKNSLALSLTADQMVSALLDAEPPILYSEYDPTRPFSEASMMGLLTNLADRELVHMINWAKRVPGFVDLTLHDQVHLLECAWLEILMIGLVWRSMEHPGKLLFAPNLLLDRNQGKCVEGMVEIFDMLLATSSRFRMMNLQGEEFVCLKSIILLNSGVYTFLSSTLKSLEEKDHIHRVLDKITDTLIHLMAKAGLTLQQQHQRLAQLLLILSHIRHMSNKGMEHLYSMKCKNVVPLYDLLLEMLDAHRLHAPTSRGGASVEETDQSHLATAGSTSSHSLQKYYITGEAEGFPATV

Test [14] in a line: qHTS assay to identify small molecule agonists of the estrogen receptor alpha (ER-alpha) signaling pathway in the presence of an antagonist - cell viability counter screen (AID 1259386).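 Further: series mostly up to about 92 µM; cells exposed to compounds for 22 h at 37 °C before the viability read; nearly all actives have a fitted effect of over 30% in size.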 The gist of the method: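 In this counter screen, compound effects on VM7Luc4E2 viability were tested in the presence of the antagonist ICI-182,780 at 10.0nM final. Compounds were dosed at 15 concentrations, exposure lasted 22hr, and the CellTiter-Fluor signal was read.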

Test [15] concerns the target Estrogen receptor beta (Homo sapiens) (UniProt Q92731). The experiment in a line: qHTS assay to identify small molecule agonists of the estrogen receptor beta (ER-beta) signaling pathway (AID 1259377; active means well fitted activation curve with a large enough effect in the signal ratio in the repeat runs, not every such curve was filed as active; the % refers to the signal ratio). The gist of the method:
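Screening used GripTite ER-beta-UAS-bla cells held in 2% charcoal-stripped FBS medium. After overnight (16 hr) compound incubation at 37C, beta-lactamase activity was detected with a FRET substrate by fluorescence.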

A short description of test [16]: qHTS assay to identify small molecule agonists or antagonists of the thyroid stimulating hormone receptor (TSHR) signaling pathway - wild type cell line counter screen (AID 1259384; calls by dose curve). The gist of the method:
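Wild-type HEK293 cells were plated 18 h at 37 C/5% CO2, pin-dosed with compound plus Ro20-1724 medium, held 30 min at room temperature, then given cAMP-d2 and anti-cAMP-cryptate; fluorescence was read after 1 h. Fifteen concentrations, triplicate.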

In test [17] the target is Thyrotropin receptor (Homo sapiens) (UniProt P16473). The experiment in a line: qHTS assay to identify small molecule antagonists of the thyroid stimulating hormone receptor (TSHR) signaling pathway (AID 1259385; calls by dose curve; further: nearly all actives have a fitted effect of over 20% in size). In short, it runs like this: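 TSHR-HEK293 cells were plated and held 18 h at 37C/5% CO2, then given compound plus Ro20-1724 and stimulated with TSH at 1.5 ng/mL final. After 30 min at room temperature, cAMP was detected with cAMP-d2/anti-cAMP-cryptate (1 h) by fluorescence.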
Sequence of Thyrotropin receptor (Homo sapiens) (P16473 whole entry, looked up): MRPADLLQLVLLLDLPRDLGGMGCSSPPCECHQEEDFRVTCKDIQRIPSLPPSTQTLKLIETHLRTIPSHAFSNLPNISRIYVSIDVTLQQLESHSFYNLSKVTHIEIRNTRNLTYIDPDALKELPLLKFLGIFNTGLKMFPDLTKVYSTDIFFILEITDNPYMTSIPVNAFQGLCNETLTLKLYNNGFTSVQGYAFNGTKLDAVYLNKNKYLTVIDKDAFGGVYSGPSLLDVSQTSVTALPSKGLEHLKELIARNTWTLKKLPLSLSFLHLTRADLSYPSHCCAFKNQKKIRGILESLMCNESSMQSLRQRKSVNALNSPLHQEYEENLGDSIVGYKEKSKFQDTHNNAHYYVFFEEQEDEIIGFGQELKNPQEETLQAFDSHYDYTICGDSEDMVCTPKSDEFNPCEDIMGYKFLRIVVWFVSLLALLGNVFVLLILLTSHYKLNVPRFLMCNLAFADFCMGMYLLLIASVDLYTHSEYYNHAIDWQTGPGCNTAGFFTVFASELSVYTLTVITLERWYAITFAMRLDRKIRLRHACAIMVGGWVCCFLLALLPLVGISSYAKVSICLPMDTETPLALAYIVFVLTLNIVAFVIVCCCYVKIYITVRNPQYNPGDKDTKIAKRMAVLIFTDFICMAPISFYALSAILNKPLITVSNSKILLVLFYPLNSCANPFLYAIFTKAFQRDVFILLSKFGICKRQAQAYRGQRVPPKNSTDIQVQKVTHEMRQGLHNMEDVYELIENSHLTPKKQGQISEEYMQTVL

The source of these data is PubChem BioAssay (Tox21).

Structures are written as SMILES. Results filed as inconclusive are left out. The source made the active and inactive calls. Unless noted, the call rests on the fitted dose curve; in most records, active means well fitted curve in the direction sought with a large enough effect in the repeat runs; inconclusive means weak or mixed curves; inactive means no such curve, though single readings can be large; an effect the other way counts as inactive or inconclusive.

Sequence of Estrogen receptor beta (Homo sapiens) (Q92731 whole entry, looked up): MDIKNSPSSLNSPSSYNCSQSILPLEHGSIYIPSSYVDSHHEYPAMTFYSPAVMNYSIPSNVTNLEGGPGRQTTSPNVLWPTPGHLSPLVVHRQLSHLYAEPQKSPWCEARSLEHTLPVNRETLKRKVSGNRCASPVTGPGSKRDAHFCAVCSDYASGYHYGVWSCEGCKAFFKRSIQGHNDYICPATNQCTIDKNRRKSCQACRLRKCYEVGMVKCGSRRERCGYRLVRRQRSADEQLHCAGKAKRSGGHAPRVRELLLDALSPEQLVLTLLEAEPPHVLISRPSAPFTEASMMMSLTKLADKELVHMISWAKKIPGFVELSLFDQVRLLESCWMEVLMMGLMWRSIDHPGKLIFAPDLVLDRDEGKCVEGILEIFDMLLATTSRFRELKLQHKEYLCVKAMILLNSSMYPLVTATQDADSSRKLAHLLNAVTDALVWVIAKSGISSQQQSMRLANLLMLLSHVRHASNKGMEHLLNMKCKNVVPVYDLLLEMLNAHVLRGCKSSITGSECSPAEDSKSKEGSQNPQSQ

As to `C=C(C)CN(CC)c1c([N+](=O)[O-])cc(C(F)(F)F)cc1[N+](=O)[O-]`, the outcome in [1], in test [4] and in [7] was inactive. Moreover, the Potency result in test [2], in test [3], in [5], in test [6], in test [8] and in test [9] was “inactive” in each case. Also, the Potency result in [10], in test [11], in [12], in [13] and in test [14] was “inactive” throughout.
As to `CCCCc1ccc(O)cc1`, the outcome in [1], in [4], in test [7] and in test [15] was inactive. Besides, the Potency entry in test [2], in [3], in [5], in [6], in test [8] and in [9] was “inactive” in each case. The Potency result in test [10], in test [11], in test [12], in [13], in test [16] and in test [14] was “inactive” each time.
Turning to `CC(=O)CC(c1ccc(Cl)cc1)c1c(O)c2ccccc2oc1=O` (stereo unspecified), the result in [1], in test [4], in [7] and in test [15] was inactive. In addition, the Potency entry in test [2], in test [3], in test [5], in test [6], in [8] and in [9] was “inactive” throughout. In addition, the Potency result in [10], in [11], in test [12] and in test [14] was “inactive” throughout.
Take `Cc1cc(C)c(C(=O)P(=O)(C(=O)c2c(C)cc(C)cc2C)c2ccccc2)c(C)c1`: the result in test [1], in test [4], in test [7] and in test [15] was inactive. Further, the Potency result in test [2], in test [3], in test [5], in test [6], in [8] and in test [10] was “inactive” each time. The Potency entry in [11], in [12], in test [13], in test [16] and in [14] was “inactive” in each case.
For the compound `C=CC1CC=CCC1` (stereo unspecified), the outcome in [1], in test [4], in test [7] and in test [15] was inactive. Also, the Potency result in [2], in [3], in test [5], in [6], in [8] and in test [9] was “inactive” in each case. In addition, the Potency result in test [10], in test [11], in test [12], in test [16], in [17] and in test [14] was “inactive” in each case.
Take `CCC(Cl)[N+](=O)[O-]` (stereo unspecified): the outcome in test [1], in [4], in test [7] and in test [15] was inactive. Besides, the Potency entry in [2], in test [3], in test [5], in [6], in test [8] and in [9] was “inactive” in each case. The Potency result in test [10], in [11], in test [12], in test [13], in test [16] and in test [17] was “inactive” throughout. Besides, in [14], the Potency entry was “inactive”.
Consider `CC1CN1P(=O)(N1CC1C)N1CC1C` (stereo unspecified), for which the outcome in test [1], in test [4] and in test [7] was inactive. The Potency entry in test [2], in [3], in [5], in [6], in test [8] and in [9] was “inactive” in each case. The Potency entry in [10], in test [11], in test [12], in test [13] and in test [14] was “inactive” each time.
Consider `N#Cc1c(Cl)cccc1Cl`, for which the outcome in [1], in test [4], in [7] and in [15] was inactive. The Potency entry in [2], in test [3], in [5], in test [6], in test [8] and in test [9] was “inactive” throughout. For the same compound, the Potency result in test [10], in test [11], in test [12] and in test [14] was “inactive” in each case.
On to `c1coc(-c2nc3ccccc3[nH]2)c1`, for which the outcome in test [1], in test [4] and in test [7] was inactive. Further, the Potency result in test [2], in [5], in test [6], in test [8], in test [9] and in test [10] was “inactive” each time. In addition, the Potency result in [12], in test [16] and in test [14] was “inactive” throughout. Also, the values for the Potency in [3] and in test [13] were 0.611 µM (active) and 7.7 µM (active), respectively.
Turning to `Cc1cccc(C#N)c1`, the outcome in [1], in test [4] and in [7] was inactive. The Potency result in test [2], in test [3], in test [5], in test [6], in [8] and in test [9] was “inactive” in each case. Moreover, the Potency entry in test [10], in [11], in test [12], in [13], in test [16] and in [14] was “inactive” each time.
In the case of `CCC(C)n1c(=O)[nH]c(C)c(Br)c1=O` (stereo unspecified), the outcome in [1], in [4] and in test [7] was inactive. Further, the Potency result in [2], in test [3], in [5], in [6], in [8] and in [9] was “inactive” in each case. For the same compound, the Potency entry in [10], in [11], in test [12] and in test [14] was “inactive” throughout.
`ClC(Cl)(Cl)C(Cl)(Cl)Cl`: the outcome in test [1], in [4], in test [7] and in test [15] was inactive. In addition, the Potency result in test [2], in test [3], in test [5], in test [6], in [8] and in [9] was “inactive” throughout. Further, the Potency entry in test [10], in [11], in test [12], in [13] and in test [14] was “inactive” throughout.
Regarding `O=c1oc2ccccc2c(O)c1C1CCCc2ccccc21` (stereo unspecified), the result in test [1], in test [4], in test [7] and in test [15] was inactive. Besides, the Potency entry in test [2], in test [3], in [5], in test [6], in test [8] and in test [9] was “inactive” in each case. Moreover, the Potency result in [10], in test [12] and in test [14] was “inactive” throughout.
`OCCBr`: the result in test [1], in test [4], in test [7] and in test [15] was inactive. In addition, the Potency entry in test [2], in [3], in test [5], in [6], in test [8] and in [9] was “inactive” throughout. The Potency entry in test [10], in test [11], in test [12], in test [13], in test [16] and in [14] was “inactive” throughout.
